Screening results from PubChem BioAssay.
TEAD-YAP block = TEAD-YAP interaction inhibition, primary screen, TEAD-YAP interaction inhibitor project, luminescence, HEK-TIYL cells. TEAD-Gal4/YAP UAS-luciferase luminescence. inhibition, % at 9.12 µM. hit rate 1.4% among 640,000. AID 1259422, 2018; in the data active means inhibition above about 32%;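 further: 0% = median of test compound wells and 100% = reference inhibitor wells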
MITF primary = MITF inhibitors, primary screen, biochemical, AlphaScreen, human; Microphthalmia-associated transcription factor (Homo sapiens), O75030; AlphaScreen MITF homodimerization, bead proximity signal; inhibition, % at 2.6 µM; hit rate 0.91% among 650,000; AID 1259374, 2018; in the data active means inhibition above about 50%;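 further: 0% = vehicle wells with protein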
GPR151 ag = activators of human GPR151, primary screen, cell-based, PathHunter beta-arrestin, luminescence; G-protein coupled receptor 151 (Homo sapiens), Q8TDV0; PathHunter beta-arrestin GPR151 cells; activation, % at 11.2 µM; hit rate 1% among 650,000; in the data active means activation above about 4.9%;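 further: 0% = median of compound wells and 100% = cells with positive control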
Target sequence (Q8TDV0 whole entry, looked up): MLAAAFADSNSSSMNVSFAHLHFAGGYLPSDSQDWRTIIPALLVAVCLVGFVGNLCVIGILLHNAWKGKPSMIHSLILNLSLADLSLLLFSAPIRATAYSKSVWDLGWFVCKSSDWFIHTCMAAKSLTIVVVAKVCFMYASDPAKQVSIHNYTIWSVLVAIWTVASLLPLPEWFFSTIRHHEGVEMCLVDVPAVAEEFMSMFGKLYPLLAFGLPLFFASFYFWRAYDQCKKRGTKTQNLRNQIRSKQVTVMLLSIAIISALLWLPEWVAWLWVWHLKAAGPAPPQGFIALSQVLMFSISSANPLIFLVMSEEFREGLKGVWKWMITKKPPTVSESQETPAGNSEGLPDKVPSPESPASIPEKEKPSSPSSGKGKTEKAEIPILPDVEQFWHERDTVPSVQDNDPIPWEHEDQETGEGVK
FBW7 act = FBW7 E3 ligase activators, primary screen, biochemical, AlphaScreen, human; hit rate 0.13% among 650,000; normalized activity (activation), % at 26.1 µM; AlphaScreen FBW7–phospho-cyclin E peptide binding, activator screen; in the data active means normalized activity above about 1.9%;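 further: purified mutant Fbw7 with reduced substrate affinity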
GPR151 conf act = GPR151 activators, triplicate retest, confirmation, cell-based, PathHunter beta-arrestin, luminescence; shares compounds with GPR151 ag; GPR151 PathHunter beta-arrestin cells, 90 min; % of EA-reagent control over plate median; activation, % at 11.2 µM; 6,700 tested, under 10 active; AID 1508609, 2020;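 active means mean percent activation across replicates above the confirmation screen cutoff of 4.91%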
GPR119 counter = GPR119 activators in beta-arrestin cells, counter-screen for GPR151 activator project, cell-based, PathHunter beta-arrestin, luminescence, triplicate | shares compounds with GPR151 ag | hit rate 0.3% among 6,700 | activation, % at 11.2 µM | 90 min; 0 = compound-well median, 100 = enzyme-acceptor control;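 active means mean percent activation in the counterscreen above 29.09%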;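 further: counterscreen on off-target GPR119 to flag nonselective hits from the GPR151 activator screen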
Starred values were filed as active, the others as inactive; x = not tested or not shown; ! = not confirmed by another sample. Sampled rows, rich in hits. Any-hit rate of the full collection: about 3.4%.

SMILES | TEAD-YAP block | MITF primary | GPR151 ag | FBW7 act | GPR151 conf act | GPR119 counter
CC(C)Cn1c(CN2CCN(c3ccc(F)cc3)CC2)nc2c1c(=O)n(C)c(=O)n2C | 2.0 | 11.5 | 10.1* | 0.0 | 0.9 | 6.5
COc1cccc(CN(CCN(C)C)C(=O)c2cnc3cc(-c4cn[nH]c4)ccn23)c1 | -10.2 | -4.0 | -1.7 | -0.1 | x | x
Clc1ccc(-n2ncc3c(N4CCN(c5cccc(Cl)c5)CC4)ncnc32)cc1 | 0.5 | -2.2 | 1.2 | 0.1 | x | x
COc1cccc(OC)c1C(=O)Nc1nccs1 | 14.9 | -4.3 | -0.1 | 0.0 | x | x
Clc1cc(NCCN2CCOCC2)ncn1 | 5.7 | 12.0 | 5.7*! | 0.3 | 0.6 | -4.1
Cc1ccc(NC(=O)NC(=O)N(c2ccc(Cl)cc2)S(=O)(=O)c2ccc(C)cc2)cc1 | -28.7 | 1.7 | 1.1 | 0.0 | x | x
COc1ccc(CCNC(=O)c2cnc(Nc3nccc4ccccc34)s2)cc1 | 0.2 | 18.1 | 5.8* | 0.1 | -0.1 | -7.9
CCN(CC)c1nc(Nc2nc3ccccc3n2C)nc(NC2CC2)n1 | 5.6 | 17.3 | 7.5* | 0.2 | 0.3 | 0.5
O=C(Nc1cc(C(=O)N2CCCC2)ccc1N1CC2CC(C1)c1cccc(=O)n1C2)c1ccncc1 (stereo not drawn) | 6.4 | -1.3 | 2.6 | 0.0 | x | x
CC1(CCc2ccccc2)NC(=O)N(N)C1=O (stereo not drawn) | 15.9 | -2.6 | 6.7* | 0.3 | -0.7 | -3.4
Nc1ccc(-c2ccc(N)cc2C(F)(F)F)c(C(F)(F)F)c1 | 3.1 | -0.5 | 5.6* | -0.3 | -0.5 | -10.2
O=C(CS(=O)(=O)c1ccccc1)Nc1nc(-c2ccc(F)cc2)cs1 | -18.4 | 1.6 | 9.7* | -0.2 | 0.3 | 6.3
Cc1cc(C)cc(N2C(=O)CS(=O)(=O)C2c2cccc(Br)c2)c1 (stereo not drawn) | 7.9 | -1.8 | -0.2 | -0.5 | x | x
O=C(Nc1ncc(Cc2cccc(C(F)(F)F)c2)s1)c1cccc([N+](=O)[O-])c1 | -2.0 | -11.2 | 5.1* | 0.1 | -0.1 | -5.8
N#Cc1ccc(NC(=O)COC(=O)CCC(=O)c2ccc3c(c2)OCCO3)cc1 | -3.5 | -1.9 | 11.0* | 0.0 | 6.8* | 10.5
O=C(NCCN1CCOCC1)c1cccc(-n2ncc3cc(Nc4ccccc4Cl)ccc32)n1 | -2.2 | 3.5 | 4.9* | 0.1 | 0.6 | -7.2
COC(=O)c1ccc(/C=N/NC(=O)c2cc(-c3cccs3)[nH]n2)cc1 | 11.1 | -0.8 | 7.4* | 0.0 | -0.5 | 8.3
OC1c2ccccc2C2N=Nc3cccc1c32 (stereo not drawn) | -6.0 | -0.9 | -0.1 | -0.1 | x | x
CCn1c(SCC(=O)c2ccccc2)nc2c(c1=O)SCC2 | 10.6 | 11.2 | -0.3 | -0.1 | x | x
CC(=O)/C=C1\N(C)c2ccccc2C1(C)C | -10.3 | 10.1 | 1.3 | 0.1 | x | x
CC(C)C(NC(=O)c1ccccc1F)C(=O)OCC(=O)c1ccc(F)cc1 (stereo not drawn) | -8.9 | 2.5 | 9.3* | -0.1 | -0.5 | 0.0
CNC(=O)C1CN(Cc2ccc3c(c2)OCO3)CCN1C(=O)c1ccc(F)c(F)c1 (stereo not drawn) | -2.5 | 2.5 | 7.2* | -0.1 | -0.2 | -9.4
O=C(O)CSc1ccccc1[N+](=O)[O-] | -10.0 | 10.4 | -0.4 | 0.2 | x | x
CCOc1ccccc1NC(=O)CN1CCN(c2nccn2-c2ccc(C)cc2)CC1 | 1.7 | 12.5 | 8.0* | -0.6 | 0.4 | -18.7
C[C@H]1NC(=O)[C@@H]2C[C@H](NCc3cccc4cccnc34)CN2C1=O | 3.7 | 11.8 | 8.6* | -0.1 | 0.2 | 10.7
SMILES | TEAD-YAP block | MITF primary | GPR151 ag | FBW7 act | GPR151 conf act | GPR119 counter
O=C(CCCc1ccccc1)Nc1ccc(F)cc1 | -90.1 | -4.2 | 6.1* | 0.1 | -0.8 | -12.9
Cc1nc(NC(=O)/C=C/c2ccccc2)sc1C(=O)Nc1cccnc1 | 12.3 | -7.3 | 9.1* | -0.1 | -0.5 | -5.3
COc1cccc(NC(=O)CN(C)CC(=O)Nc2ccccc2-c2ccccc2)c1 | -8.4 | 45.9 | 5.7* | 0.2 | -0.6 | -10.4
CC(/C=N\NC(=O)Cc1cccn1C)=C\c1ccccc1 | -8.9 | -4.5 | 0.9 | 0.0 | x | x
CCOc1ccccc1N(CC(=O)Nc1ccccc1OC)S(C)(=O)=O | -2.9 | -0.3 | 8.9* | 0.0 | -0.4 | -9.2
COCCN1CC(CNC(=O)c2cc(COc3ccc(F)cc3Cl)on2)CC1=O (stereo not drawn) | 1.8 | 6.7 | 9.8* | 0.0 | -1.2 | -9.5
CCOC(=O)/C=C(\C)Nc1cccc2c(C)c(C)[nH]c12 | -0.5 | 2.4 | -0.5 | 0.9 | x | x
COc1ccc(NC(=O)C2CC3CCCN3C23C(=O)N(C)c2ccccc23)cc1OC (stereo not drawn) | -2.9 | 3.9 | 5.2* | 0.2 | 0.8 | 5.1
Cc1nc2ncccn2c1-c1csc(Nc2ccccc2)n1 | -3.9 | 7.9 | -0.1 | 0.4 | x | x
C=CCNCCC1CCC(=O)N1Cc1ccc(C)o1 (stereo not drawn) | -0.8 | 13.8 | 2.6 | 0.8 | x | x
O=C1CCCN1c1cccc([N+](=O)[O-])c1 | 7.2 | 10.0 | -0.5 | 0.5 | x | x
CC(=O)Nc1ccc(C(=O)CSc2nncn2C)cc1 | -1.4 | 1.1 | 9.6* | -0.2 | 0.5 | 6.3
Cc1nnc(NC(C)c2ccccc2)[nH]c1=O (stereo not drawn) | -1.4 | -2.9 | 5.5* | 0.1 | -0.4 | 4.4
CCc1ccc(-c2cc(C(=O)N3CCCCC3)c3ccccc3n2)cc1 | -31.5 | 8.3 | -1.4 | 0.2 | x | x
O=C(CNC(=O)c1cccs1)OCc1c(Cl)cccc1Cl | 1.2 | -8.0 | 5.4* | -0.1 | 0.2 | -3.4
Fc1ccc(-c2cnc3ccc(NCc4cccs4)nn23)cc1 | -4.4 | -16.1 | 0.0 | 0.1 | x | x
COc1ccc(/C=C(\C#N)C(=O)Nc2ccc([N+](=O)[O-])cc2C)cc1 | 2.6 | 11.7 | -1.6 | 0.0 | x | x
CC[C@@H](c1ccccc1)n1c(=O)n2n(c1=O)[C@H]1[C@H](O)[C@@H]3O[C@@H]3/C(=N\OC/C=C(\C)CCC=C(C)C)[C@H]1CC2 | x | 2.8 | 1.6 | 0.1 | x | x
Nc1ccc(-c2nc3ccccc3s2)c(Cl)c1 | -0.7 | -2.0 | 0.3 | 0.1 | x | x
